In PubChem BioAssay (NCI):
About 79,000 compounds went through this panel and 15% of them were active in at least one assay; those are over-represented in the sample as a whole. A number with no mark means an inactive call. Active and inactive are the calls of the source. Rule as the data show it: active = growth inhibition above about 70%; inactive = the rest.

Tests used:
[1] = NCI Yeast Anticancer Drug Screen. Data for the rad52 strain (AID 147);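 also: 0% = growth of vehicle-treated control cultures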; settings: S. cerevisiae rad52 mutant growth inhibition, stronger effect = higher value
How it was run: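 Read-out: growth inhibition versus vehicle-treated controls. Cells were a DNA repair-deficient yeast strain treated with compounds.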

[2] = NCI Yeast Anticancer Drug Screen. Data for the wt1 strain (AID 149);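 also: 0% = growth of vehicle-treated wt1 cultures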; settings: S. cerevisiae wt1 strain (SPY 50644) growth inhibition, stronger effect = higher value
How it was run: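 Each compound is tested on wt1 yeast and the loss of growth versus vehicle gives the inhibition value.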

[3] = NCI Yeast Anticancer Drug Screen. Data for the rad50EPP+ strain (AID 151);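 also: 0% = growth of vehicle-treated control cultures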; settings: S. cerevisiae rad50 mutant strain, stronger effect = higher value
How it was run: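 Growth inhibition read against vehicle controls in rad50EPP+ yeast, a strain altered in DNA damage repair, after compound exposure.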

[4] = NCI Yeast Anticancer Drug Screen. Data for the mgt1 strain (AID 153); settings: S. cerevisiae mgt1 mutant growth inhibition, stronger effect = higher value
How it was run: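 mgt1 yeast grown with test compound; read-out is growth inhibition versus vehicle-treated cultures.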

[5] = NCI Yeast Anticancer Drug Screen. Data for the rad50 strain (AID 155);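 also: 0% = growth of vehicle-only cultures of the same strain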; settings: S. cerevisiae rad50 strain growth inhibition, stronger effect = higher value
How it was run: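 Vehicle-treated cultures provide the reference for the growth inhibition reported for compound-exposed, repair-deficient yeast.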

[6] = NCI Yeast Anticancer Drug Screen. Data for the mec2-1 strain (AID 157); settings: S. cerevisiae mec2-1 strain, stronger effect = higher value
How it was run: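 Yeast mec2-1 mutant treated with compound. Readout: growth inhibition vs vehicle controls.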

[7] = NCI Yeast Anticancer Drug Screen. Data for the CLN2oe strain (AID 163);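 also: 0% = growth of vehicle-only control cultures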; settings: S. cerevisiae CLN2oe strain, stronger effect = higher value
How it was run: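 Read-out: yeast growth inhibition, expressed relative to vehicle-only controls. The strain bears an engineered cell-cycle alteration.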

[8] = NCI Yeast Anticancer Drug Screen. Data for the cln2 rad14 strain (AID 165);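 also: 0% = growth equal to vehicle treated cultures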; settings: S. cerevisiae cln2 rad14 strain, stronger effect = higher value
How it was run: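 cln2 rad14 yeast strain; compound exposure; growth inhibition read vs vehicle controls.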

[9] = NCI Yeast Anticancer Drug Screen. Data for the bub3 strain (AID 167); settings: S. cerevisiae bub3 mutant strain, stronger effect = higher value
How it was run: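 Mutant yeast screening strain plus compound; vehicle-treated cultures serve as the 0% inhibition reference.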

[10] = NCI Yeast Anticancer Drug Screen. Data for the wt2 strain (AID 169); settings: S. cerevisiae wt2 strain growth inhibition, stronger effect = higher value
How it was run: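 Read-out: growth inhibition versus vehicle-treated control cultures after compound exposure of the yeast strain.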

[11] = NCI Yeast Anticancer Drug Screen. Data for the mlh1 strain (AID 171);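 also: 0% = growth of vehicle-treated control cultures of the same strain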; settings: S. cerevisiae mlh1 strain growth inhibition, stronger effect = higher value
How it was run: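 Read-out: growth inhibition versus vehicle controls. Strain: engineered yeast with a defined DNA repair or cell cycle defect, compound-treated.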

[12] = NCI Yeast Anticancer Drug Screen. Data for the sgs1 strain (AID 173);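 also: 0% = growth of vehicle-only control cultures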; settings: S. cerevisiae sgs1 mutant, stronger effect = higher value
How it was run: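 Read-out: yeast growth inhibition relative to vehicle controls, following compound exposure of a strain with a defined DNA repair/cell cycle alteration.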

[13] = NCI Yeast Anticancer Drug Screen. Data for the mlh1 rad18 strain (AID 175); settings: S. cerevisiae mlh1 rad18 strain growth inhibition, stronger effect = higher value
How it was run: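 Yeast w/ defined DNA-repair lesions; compound exposure; growth vs vehicle controls → % inhibition.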

[14] = NCI Yeast Anticancer Drug Screen. Data for the rad18 strain (AID 177); settings: S. cerevisiae rad18 mutant growth inhibition, stronger effect = higher value
How it was run: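 Readout: growth inhibition vs vehicle controls. Cells: genetically altered yeast strain, DNA repair defect.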

[15] = NCI Yeast Anticancer Drug Screen. Data for the rad14 strain (AID 159);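 also: 0% = growth of vehicle-treated control cultures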; settings: S. cerevisiae rad14 strain growth inhibition, stronger effect = higher value
How it was run: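 Inhibition of growth is reported for a repair-deficient yeast mutant following compound treatment, calculated relative to cultures that received vehicle.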

[16] = NCI Yeast Anticancer Drug Screen. Data for the sgs1 mgt1 strain (AID 161);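 also: 0% = growth of cultures given vehicle only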; settings: S. cerevisiae sgs1 mgt1 strain, at 50.0 µM, stronger effect = higher value
How it was run: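 Inhibition of yeast growth, normalised to vehicle-treated controls, is reported for a strain bearing genetic alterations in DNA damage repair.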

[17] = at 5.0 µM (retest, dose inferred, filed as 0.5)
[18] = at 50.0 µM (retest, dose inferred, filed as 5.0)

N#CC(=S)Nc1cccc(Cl)c1
growth inhibition ([1]; at 1.2 µM): 3% | growth inhibition ([1]; at 3.7 µM): 1% | growth inhibition ([1]; at 11.0 µM): 10% | growth inhibition ([1]; at 33.0 µM): 26% | growth inhibition ([1]; at 100.0 µM): 50% | growth inhibition ([2]; at 1.2 µM): 7% | growth inhibition ([2]; at 3.7 µM): 10% | growth inhibition ([2]; at 11.0 µM): 23% | growth inhibition ([2]; at 33.0 µM): 31% | growth inhibition ([2]; at 100.0 µM): 41% | growth inhibition ([3]; at 1.2 µM): -12% | growth inhibition ([3]; at 3.7 µM): 2% | growth inhibition ([3]; at 11.0 µM): 10% | growth inhibition ([3]; at 33.0 µM): 25% | growth inhibition ([3]; at 100.0 µM): 46% | growth inhibition ([4]; at 1.2 µM): 2% | growth inhibition ([4]; at 3.7 µM): 15% | growth inhibition ([4]; at 11.0 µM): 24% | growth inhibition ([4]; at 33.0 µM): 42% | growth inhibition ([4]; at 100.0 µM): 76% (active) | growth inhibition ([5]; at 1.2 µM): 5% | growth inhibition ([5]; at 3.7 µM): 8% | growth inhibition [5, 17]: 39% | growth inhibition ([5]; at 11.0 µM): 3% | growth inhibition ([5]; at 33.0 µM): 18% | growth inhibition [5, 18]: 82% (active) | growth inhibition ([5]; at 50.0 µM): 46.9% | growth inhibition ([5]; at 100.0 µM): 51% | growth inhibition ([6]; at 1.2 µM): 28% | growth inhibition ([6]; at 3.7 µM): 19% | growth inhibition [6, 17]: 19% | growth inhibition ([6]; at 11.0 µM): 33% | growth inhibition ([6]; at 33.0 µM): 28% | growth inhibition [6, 18]: 64% | growth inhibition ([6]; at 50.0 µM): 57% | growth inhibition ([6]; at 100.0 µM): 80% (active) | growth inhibition ([7]; at 1.2 µM): 8% | growth inhibition ([7]; at 3.7 µM): 28% | growth inhibition ([7]; at 11.0 µM): 17% | growth inhibition ([7]; at 33.0 µM): 43% | growth inhibition ([7]; at 100.0 µM): 54% | growth inhibition [8, 17]: 8% | growth inhibition [8, 18]: 27% | growth inhibition ([8]; at 50.0 µM): 17.6% | growth inhibition ([9]; at 1.2 µM): 12% | growth inhibition ([9]; at 3.7 µM): 7% | growth inhibition [9, 17]: 26% | growth inhibition ([9]; at 11.0 µM): 2% | growth inhibition ([9]; at 33.0 µM): 41% | growth inhibition [9, 18]: 63% | growth inhibition ([9]; at 50.0 µM): 51.3% | growth inhibition ([9]; at 100.0 µM): 67% | growth inhibition ([10]; at 1.2 µM): 2% | growth inhibition ([10]; at 3.7 µM): 5% | growth inhibition ([10]; at 11.0 µM): -22% | growth inhibition ([10]; at 33.0 µM): 31% | growth inhibition ([10]; at 100.0 µM): 94% (active) | growth inhibition ([11]; at 1.2 µM): 2% | growth inhibition ([11]; at 3.7 µM): 7% | growth inhibition ([11]; at 11.0 µM): 26% | growth inhibition ([11]; at 33.0 µM): 43% | growth inhibition ([11]; at 100.0 µM): 78% (active) | growth inhibition ([12]; at 1.2 µM): 2% | growth inhibition ([12]; at 3.7 µM): 7% | growth inhibition ([12]; at 11.0 µM): 24% | growth inhibition ([12]; at 33.0 µM): 43% | growth inhibition ([12]; at 100.0 µM): 70% (active) | growth inhibition [13, 17]: 64% | growth inhibition [13, 18]: 86% (active) | growth inhibition ([13]; at 50.0 µM): 88.4% (active) | growth inhibition ([14]; at 1.2 µM): 1% | growth inhibition ([14]; at 3.7 µM): 12% | growth inhibition ([14]; at 11.0 µM): 23% | growth inhibition ([14]; at 33.0 µM): 37% | growth inhibition ([14]; at 100.0 µM): 58%

CN(N=O)C(=O)N[C@@H](C=O)[C@@H](O)[C@H](O)[C@H](O)CO
growth inhibition ([1]; at 1.2 µM): 0% | growth inhibition ([1]; at 3.7 µM): 1% | growth inhibition ([1]; at 11.0 µM): 5% | growth inhibition ([1]; at 33.0 µM): 2% | growth inhibition ([1]; at 100.0 µM): 3% | growth inhibition ([2]; at 1.2 µM): 0% | growth inhibition ([2]; at 3.7 µM): -1% | growth inhibition ([2]; at 11.0 µM): 0% | growth inhibition ([2]; at 33.0 µM): -1% | growth inhibition ([2]; at 100.0 µM): 20% | growth inhibition ([3]; at 1.2 µM): 0% | growth inhibition ([3]; at 3.7 µM): 0% | growth inhibition ([3]; at 11.0 µM): 0% | growth inhibition ([3]; at 33.0 µM): -7% | growth inhibition ([3]; at 100.0 µM): 3% | growth inhibition ([4]; at 1.2 µM): -1% | growth inhibition ([4]; at 3.7 µM): -1% | growth inhibition ([4]; at 11.0 µM): -18% | growth inhibition ([4]; at 33.0 µM): 0% | growth inhibition ([4]; at 100.0 µM): -1% | growth inhibition ([5]; at 1.2 µM): -1% | growth inhibition ([5]; at 3.7 µM): -1% | growth inhibition ([5]; at 11.0 µM): 4% | growth inhibition ([5]; at 33.0 µM): -1% | growth inhibition ([5]; at 50.0 µM): 3.9% | growth inhibition ([5]; at 100.0 µM): -2% | growth inhibition ([6]; at 1.2 µM): -3% | growth inhibition ([6]; at 3.7 µM): -7% | growth inhibition ([6]; at 11.0 µM): -6% | growth inhibition ([6]; at 33.0 µM): 2% | growth inhibition ([6]; at 50.0 µM): -7.8% | growth inhibition ([6]; at 100.0 µM): -7% | growth inhibition ([15]; at 1.2 µM): -1% | growth inhibition ([15]; at 3.7 µM): -3% | growth inhibition ([15]; at 11.0 µM): -2% | growth inhibition ([15]; at 33.0 µM): -2% | growth inhibition ([15]; at 100.0 µM): -4% | growth inhibition [16]: 17.6% | growth inhibition ([7]; at 1.2 µM): -10% | growth inhibition ([7]; at 3.7 µM): -3% | growth inhibition ([7]; at 11.0 µM): -6% | growth inhibition ([7]; at 33.0 µM): -9% | growth inhibition ([7]; at 100.0 µM): -6% | growth inhibition ([8]; at 50.0 µM): -1.1% | growth inhibition ([9]; at 1.2 µM): 1% | growth inhibition ([9]; at 3.7 µM): 0% | growth inhibition ([9]; at 11.0 µM): 0% | growth inhibition ([9]; at 33.0 µM): -4% | growth inhibition ([9]; at 50.0 µM): 7.3% | growth inhibition ([9]; at 100.0 µM): -1% | growth inhibition ([10]; at 1.2 µM): -3% | growth inhibition ([10]; at 3.7 µM): 0% | growth inhibition ([10]; at 11.0 µM): -2% | growth inhibition ([10]; at 33.0 µM): -1% | growth inhibition ([10]; at 100.0 µM): -1% | growth inhibition ([11]; at 1.2 µM): -1% | growth inhibition ([11]; at 3.7 µM): -1% | growth inhibition ([11]; at 11.0 µM): 1% | growth inhibition ([11]; at 33.0 µM): 0% | growth inhibition ([11]; at 100.0 µM): 0% | growth inhibition ([12]; at 1.2 µM): 0% | growth inhibition ([12]; at 3.7 µM): 0% | growth inhibition ([12]; at 11.0 µM): 2% | growth inhibition ([12]; at 33.0 µM): 2% | growth inhibition ([12]; at 100.0 µM): 1% | growth inhibition ([13]; at 50.0 µM): 4.1% | growth inhibition ([14]; at 1.2 µM): 0% | growth inhibition ([14]; at 3.7 µM): 0% | growth inhibition ([14]; at 11.0 µM): 0% | growth inhibition ([14]; at 33.0 µM): 2% | growth inhibition ([14]; at 100.0 µM): 19%
